Results filed as inconclusive are left out. Active and inactive are the calls of the source. The call rests on the fitted dose curve; in most records, active means well fitted curve in the direction sought with a large enough effect; inconclusive means small, poorly fitted or top-dose-only effect, or another doubt; inactive means no such curve, though single readings can be large; an effect the other way counts as inactive or inconclusive.

Test [1] addresses Voltage-gated inwardly rectifying potassium channel KCNH2 (Homo sapiens) (UniProt Q12809). Put plainly: qHTS Assay for Small Molecule Inhibitors of the Human hERG Channel Activity (AID 588834).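 Further: lower thallium flux fluorescence means stronger hERG block; nearly all actives have a fitted effect of over 50% in size.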 Further: potency means the concentration at half of the fitted maximal effect. The method, boiled down: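 Thallium-flux (FluxOR) read-out on FDSS: fluorescence read 10 s before and 2 min after stimulation buffer. hERG-BacMam-transduced U2OS cells, compound exposure about 10 min. AC50 by standard Hill equation.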
Background: Quantitative high-throughput screening tests each substance at several concentrations.

Test [2] has as its target Glutaminase kidney isoform, mitochondrial (Homo sapiens) (UniProt O94925). In words: qHTS for Inhibitors of Glutaminase (GLS): LOPAC Validation (AID 624146). Further: nearly all actives have a fitted effect of over 60% in size. Further: potency means the concentration at half of the fitted maximal effect. The method, boiled down: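 Enzyme dispensed in phosphate buffer (45 mM, pH 8.2, 0.02% Tween-20), compounds pinned in, then 1 mM L-glutamine solution and the glutamate oxidase–HRP–Amplex Red mix added; fluorescence read immediately and again after 30 min at room temperature.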

A short description of test [3]: qHTS of Trypanosoma Brucei Inhibitors: LOPAC Validation (AID 624147). Further: potency means the concentration at half of the fitted maximal effect. The method, boiled down: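 Luminescent Kinase-Glo Plus end-point after 45 min room-temperature reaction of T. brucei pyruvate kinase started with 130 uM ADP (final). Buffer TEA 50 mM pH 7.2 with KCl, MgCl2, BSA, Tween-20; titration-based qHTS with fitted concentration-effect curves.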
The target in test [4] is Glucagon-like peptide 1 receptor (Homo sapiens) (UniProt P43220). Put plainly: qHTS of GLP-1 Receptor Agonists: LOPAC Validation (AID 624148).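 Further: higher luminescence signal means agonism.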 In outline:
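HEK293 cells stably co-expressing a cAMP-responsive luciferase reporter and a hypersensitive GLP-1R were plated 12 h at 37 °C and exposed to compounds for 4-6 hr at 37 °C, 5% CO2. Luminescence was read 12 min after adding detection reagent.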

A short description of test [5]: S16 Schwann cell viability assay (CellTiter-Glo assay) (AID 624031).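 Further: cellular ATP luminescence as a viability measure; series mostly up to about 58 µM; nearly all actives have a fitted effect of over 70% in size.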 The method, boiled down:
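Native S16 rat Schwann cells, 500-750 cells/well in DMEM with 10% FBS, dosed with compound after overnight culture and incubated 24h at 37 degree Celsius/5% CO2. Viability by CellTiter-Glo luminescence; % activity normalized to no-cell wells and DMSO-treated cells.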

Test [6] is described as follows: qHTS of Nrf2 Activators: LOPAC Validation (AID 624149). In outline: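 Following overnight seeding in 5% FBS OPTI-MEM, AREc32_Fluc cells receive compounds for a 24 hr incubation at 37 deg C with 5% CO2. Steady-Glo is added, and after 30 min at RT luminescence is recorded.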

Glutaminase kidney isoform, mitochondrial (Homo sapiens), sequence (O94925 whole entry, looked up, canonical isoform): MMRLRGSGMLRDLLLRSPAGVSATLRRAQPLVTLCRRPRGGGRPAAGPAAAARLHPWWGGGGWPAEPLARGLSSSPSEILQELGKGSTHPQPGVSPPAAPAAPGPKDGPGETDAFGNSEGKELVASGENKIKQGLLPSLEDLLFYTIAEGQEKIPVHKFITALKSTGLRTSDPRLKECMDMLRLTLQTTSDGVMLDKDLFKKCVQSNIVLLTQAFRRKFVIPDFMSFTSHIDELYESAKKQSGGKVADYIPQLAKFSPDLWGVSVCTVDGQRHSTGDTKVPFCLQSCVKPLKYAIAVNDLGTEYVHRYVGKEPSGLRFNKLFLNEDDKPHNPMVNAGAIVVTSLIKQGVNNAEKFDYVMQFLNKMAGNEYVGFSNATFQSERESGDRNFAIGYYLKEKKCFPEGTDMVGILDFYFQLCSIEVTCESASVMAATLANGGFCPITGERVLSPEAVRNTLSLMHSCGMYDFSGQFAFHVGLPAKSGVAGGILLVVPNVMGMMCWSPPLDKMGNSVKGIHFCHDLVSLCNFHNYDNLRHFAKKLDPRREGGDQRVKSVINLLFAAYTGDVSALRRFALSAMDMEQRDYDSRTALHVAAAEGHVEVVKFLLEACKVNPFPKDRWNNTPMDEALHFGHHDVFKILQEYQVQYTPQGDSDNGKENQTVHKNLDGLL
Voltage-gated inwardly rectifying potassium channel KCNH2 (Homo sapiens), sequence (Q12809 whole entry, looked up): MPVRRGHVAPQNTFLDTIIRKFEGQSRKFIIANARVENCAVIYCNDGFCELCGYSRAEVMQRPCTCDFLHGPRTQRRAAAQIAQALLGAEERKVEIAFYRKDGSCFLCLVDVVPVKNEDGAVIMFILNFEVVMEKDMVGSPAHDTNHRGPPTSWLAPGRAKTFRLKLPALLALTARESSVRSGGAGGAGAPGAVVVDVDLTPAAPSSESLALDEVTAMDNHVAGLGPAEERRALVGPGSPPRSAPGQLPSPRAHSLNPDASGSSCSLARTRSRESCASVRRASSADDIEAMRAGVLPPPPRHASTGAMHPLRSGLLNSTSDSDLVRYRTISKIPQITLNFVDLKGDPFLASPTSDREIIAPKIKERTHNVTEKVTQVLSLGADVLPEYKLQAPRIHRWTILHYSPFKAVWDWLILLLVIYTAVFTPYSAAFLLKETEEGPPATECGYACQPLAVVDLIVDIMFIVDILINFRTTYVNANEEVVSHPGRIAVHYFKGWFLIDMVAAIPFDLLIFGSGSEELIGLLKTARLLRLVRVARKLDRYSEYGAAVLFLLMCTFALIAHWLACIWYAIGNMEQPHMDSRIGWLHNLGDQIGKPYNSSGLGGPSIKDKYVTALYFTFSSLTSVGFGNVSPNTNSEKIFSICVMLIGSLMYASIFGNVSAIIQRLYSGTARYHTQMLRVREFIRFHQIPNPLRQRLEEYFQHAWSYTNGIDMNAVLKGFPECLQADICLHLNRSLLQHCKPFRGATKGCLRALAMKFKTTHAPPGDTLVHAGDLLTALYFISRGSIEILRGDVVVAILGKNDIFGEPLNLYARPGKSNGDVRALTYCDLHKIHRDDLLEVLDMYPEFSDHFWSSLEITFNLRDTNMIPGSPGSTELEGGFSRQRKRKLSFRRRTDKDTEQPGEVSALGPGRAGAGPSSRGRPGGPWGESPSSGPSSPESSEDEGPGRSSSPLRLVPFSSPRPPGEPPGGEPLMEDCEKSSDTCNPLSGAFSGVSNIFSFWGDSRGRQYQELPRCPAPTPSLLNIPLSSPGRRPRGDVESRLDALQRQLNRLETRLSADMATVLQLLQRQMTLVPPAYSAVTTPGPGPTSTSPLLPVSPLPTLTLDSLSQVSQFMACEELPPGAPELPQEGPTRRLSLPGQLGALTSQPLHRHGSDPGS
Glucagon-like peptide 1 receptor (Homo sapiens), sequence (P43220 whole entry, looked up): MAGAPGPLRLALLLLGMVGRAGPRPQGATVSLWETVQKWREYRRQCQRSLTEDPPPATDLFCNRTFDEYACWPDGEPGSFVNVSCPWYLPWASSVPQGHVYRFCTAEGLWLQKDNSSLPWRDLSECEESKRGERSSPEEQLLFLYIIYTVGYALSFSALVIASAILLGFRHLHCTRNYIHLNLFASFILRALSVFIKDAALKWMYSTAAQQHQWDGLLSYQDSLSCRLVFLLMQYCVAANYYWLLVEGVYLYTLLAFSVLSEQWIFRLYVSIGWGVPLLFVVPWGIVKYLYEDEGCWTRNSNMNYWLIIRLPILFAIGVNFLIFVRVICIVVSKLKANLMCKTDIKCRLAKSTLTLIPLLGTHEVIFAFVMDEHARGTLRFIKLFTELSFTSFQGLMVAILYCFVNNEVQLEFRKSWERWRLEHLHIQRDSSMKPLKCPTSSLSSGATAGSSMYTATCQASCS

With `Oc1cc(O)cc(/C=C/c2ccc(O)c(O)c2)c1`, the Potency entry in test [1] is “inactive”. For the same compound, the Potency is 2 µM (active) in test [2] and 13.5 µM (active) in test [3]. Also, the result in test [4] was inactive.

As to `CCCSc1ccc2nc(NC(=O)OC)[nH]c2c1`, the Potency entry in test [1] and in test [5] was “inactive” throughout.

For `CC1CN(S(=O)(=O)c2cccc3cnccc23)CCN1` (stereo unspecified), the Potency result in test [1], in test [2] and in test [3] was “inactive” throughout. In addition, the outcome in test [4] and in test [6] was inactive.

As for `O=C(O)c1cc([N+](=O)[O-])ccc1NCCCc1ccccc1`, the Potency result in test [1], in test [2] and in test [3] was “inactive” in each case. For the same compound, the outcome in test [4] and in test [6] was inactive.

With `CCCCCCCCCCCCCCCC(=O)NCC(COP(=O)([O-])OCC[N+](C)(C)C)OCC` (stereo unspecified), the Potency result in test [1], in test [2] and in test [3] was “inactive” in each case. The compound was classed as inactive in test [4] and in test [6].

Consider `CC(=O)N[C@H](C(=O)O)C(C)(C)SN=O`, for which the Potency result in test [1], in test [2] and in test [3] was “inactive” throughout. Also, the compound was classed as inactive in test [4] and in test [6].

Consider `O=C(O)[C@@H]1C[C@@H](C(=O)O)N1`, for which the Potency result in test [1], in test [2] and in test [3] was “inactive” each time. Besides, the result in test [4] and in test [6] was inactive.

In the case of `O=C(O)CC[C@@H](C(=O)O)N1C(=O)c2ccccc2C1=O`, the Potency entry in test [1], in test [2] and in test [3] was “inactive” throughout. For the same compound, the outcome in test [4] and in test [6] was inactive.

With `O=C(O)CCCC[C@@H]1CCSS1`, the Potency entry in test [1], in test [2] and in test [3] was “inactive” each time. The compound was called inactive in test [4] and in test [6].

Regarding `CN1CCc2ccccc2Cc2[nH]c3ccccc3c2CC1`, the Potency in test [1] and in test [2] was 8.91 µM (active) in each case. In addition, the Potency entry in test [3] is “inactive”. For the same compound, the result in test [4] and in test [6] was inactive.

For the compound `NCCSSCCN`, the Potency entry in test [1], in test [2] and in test [3] was “inactive” throughout. The result in test [4] and in test [6] was inactive.

Regarding `Brc1c(Br)c(Br)c2n[nH]nc2c1Br`, the Potency result in test [1], in test [2] and in test [3] was “inactive” in each case. Moreover, the outcome in test [4] and in test [6] was inactive.

Take `NC(=O)C(=O)O`: the Potency entry in test [1], in test [2] and in test [3] was “inactive” in each case. The compound was classed as inactive in test [4] and in test [6].

The values are drawn from PubChem BioAssay (NCATS).
